Results from PubChem BioAssay AID1159580 (chemical genetic matrix, 2015).
“And” between values parts separate entries of the source, which are not always exact repeats. Identical values can stand only once. In all, about 5,500 compounds went through this assay and about 2,000 (36%) were called active. Roughly 18% stayed inconclusive and do not appear here. Rule as the data show it: active = normalized growth mostly below about 0.91 (no sharp cut-off); inconclusive = no clear call, values can overlap the other calls; inactive = mostly above about 0.92. The list shows a part of the results.

Assay: chemical genetic growth profiling, strain panel (AID 1159580);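 also: tested at 20 µM; growth read once vehicle control cultures reached saturation at 30 °C; 1 = growth at the plate median or of vehicle wells; lower values mean less growth of the strain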
Conditions: S. cerevisiae deletion strains, growth OD

Measured: normalized growth

CCCCC(=O)O[C@H]1CCC2C3CCc4cc(O)ccc4C3CC[C@@]21C (some centres not stated)
inactive: locus YAL021C, strain ccr4, stronger effect = lower value 1.02 | locus YAL026C, strain drs2, stronger effect = lower value 1.02 | locus YAL030W, strain snc1, stronger effect = lower value 1.03 | locus YBL061C, strain skt5, stronger effect = lower value 1.01 | locus YBR009C, strain hhf1, stronger effect = lower value 0.988 | locus YBR021W, strain FUR4, stronger effect = lower value 0.99 | locus YBR023C, strain chs3, stronger effect = lower value 1.01 | locus YBR171W, strain sec66, stronger effect = lower value 1.03 | locus YBR229C, strain ROT2, stronger effect = lower value 0.943 | locus YBR231C, strain swc5, stronger effect = lower value 1.04 | locus YBR279W, strain paf1, stronger effect = lower value 1.01 | locus YCL011C, strain gbp2, stronger effect = lower value 1.01 | locus YCL016C, strain dcc1, stronger effect = lower value 0.979 | locus YCL029C, strain bik1, stronger effect = lower value 0.98 | locus YCL061C, strain MRC1, stronger effect = lower value 1.02 | locus YCL069W, strain vba3, stronger effect = lower value 1.01 | locus YCR088W, strain abp1, stronger effect = lower value 1.01 | locus YDL005C, strain med2, stronger effect = lower value 1.01 | locus YDL035C, strain GPR1, stronger effect = lower value 0.948 | locus YDL040C, strain nat1, stronger effect = lower value 1.02 | locus YDL074C, strain BRE1, stronger effect = lower value 0.926 | locus YDL101C, strain DUN1, stronger effect = lower value 0.98 | locus YDL134C, strain PPH21, stronger effect = lower value 0.954 | locus YDL185W, strain tfp1, stronger effect = lower value 0.988 | locus YDL192W, strain arf1, stronger effect = lower value 1 | locus YDR001C, strain nth1, stronger effect = lower value 1.01 | locus YDR069C, strain doa4, stronger effect = lower value 1.01 | locus YDR101C, strain arx1, stronger effect = lower value 0.953 | locus YDR137W, strain rgp1, stronger effect = lower value 0.973 | locus YDR150W, strain NUM1, stronger effect = lower value 0.988 | locus YDR159W, strain sac3, stronger effect = lower value 0.953 | locus YDR162C, strain NBP2, stronger effect = lower value 0.919 | locus YDR195W, strain ref2 1.03 | locus YDR297W, strain sur2, stronger effect = lower value 1.03 | locus YDR318W, strain mcm21, stronger effect = lower value 0.996 | locus YDR334W, strain swr1, stronger effect = lower value 1.02 | locus YDR335W, strain msn5, stronger effect = lower value 1.02 | locus YDR388W, stronger effect = lower value 0.992 | locus YDR392W, strain spt3, stronger effect = lower value 0.804 | locus YDR502C, strain sam2, stronger effect = lower value 0.995 | locus YEL003W, strain gim4, stronger effect = lower value 1.02 | locus YEL037C, strain rad23, stronger effect = lower value 1.02 | locus YEL061C, strain CIN8 (second series), stronger effect = lower value 1.02 | locus YEL061C, strain CIN8, stronger effect = lower value 0.985 | locus YER015W, strain faa2, stronger effect = lower value 1 | locus YER016W, strain bim1, stronger effect = lower value 1 | locus YER110C, stronger effect = lower value 1.01 | locus YER111C, strain swi4, stronger effect = lower value 1.01 | locus YER155C, strain BEM2 (second series), stronger effect = lower value 1.03 | locus YER155C, strain BEM2, stronger effect = lower value 0.979 | locus YER167W, strain BCK2, stronger effect = lower value 0.979 | locus YFR010W, strain ubp6, stronger effect = lower value 1.04 | locus YGL078C, strain dbp3, stronger effect = lower value 1.01 | locus YGL086W, strain mad1, stronger effect = lower value 0.968 | locus YGL167C, strain pmr1, stronger effect = lower value 1.04 | locus YGL173C, strain kem1, stronger effect = lower value 1.01 | locus YGL227W, strain vid30, stronger effect = lower value 1.01 | locus YGL240W, strain doc1, stronger effect = lower value 1.04 | locus YGL248W, strain PDE1, stronger effect = lower value 0.976 | locus YGL253W, strain hxk2, stronger effect = lower value 0.997 | locus YGR078C, strain PAC10, stronger effect = lower value 0.973 | locus YGR135W, strain pre9, stronger effect = lower value 1.07 | locus YGR252W, strain gcn5, stronger effect = lower value 1.1 | locus YHR013C, strain ard1, stronger effect = lower value 1.03 | locus YHR027C, strain rpn1, stronger effect = lower value 1.02 | locus YHR030C, strain SLT2, stronger effect = lower value 0.98 and 0.996 | locus YHR079C, strain IRE1 (second series), stronger effect = lower value 0.997 | locus YHR079C, strain IRE1, stronger effect = lower value 0.989 | locus YHR094C, strain hxt1, stronger effect = lower value 0.991 | locus YHR129C, strain ARP1, stronger effect = lower value 0.989 | locus YHR142W, strain chs7, stronger effect = lower value 1.01 | locus YHR200W, strain rpn10, stronger effect = lower value 0.998 | locus YIL066C, strain RNR3, stronger effect = lower value 0.961 | locus YIL073C, strain SPO22, stronger effect = lower value 1 | locus YIL125W, strain kgd1, stronger effect = lower value 0.998 | locus YIR030C, strain dcg1, stronger effect = lower value 1.01 | locus YJL092W, strain hpr5, stronger effect = lower value 1.01 | locus YJL095W, strain BCK1 (second series), stronger effect = lower value 1.02 | locus YJL095W, strain BCK1, stronger effect = lower value 0.926 and 0.996 | locus YJL115W, strain asf1, stronger effect = lower value 1.02 | locus YJL129C, strain trk1, stronger effect = lower value 0.996 | locus YJL134W, strain LCB3, stronger effect = lower value 0.982 | locus YJL154C, strain vps35, stronger effect = lower value 1.01 | locus YJL164C, strain tpk1, stronger effect = lower value 0.987 | locus YJL166W, strain qcr8, stronger effect = lower value 1.02 | locus YJL168C, strain set2, stronger effect = lower value 1 | locus YJL187C, strain SWE1 (second series), stronger effect = lower value 0.982 | locus YJL187C, strain SWE1, stronger effect = lower value 1.02 | locus YJR043C, strain POL32, stronger effect = lower value 0.955 | locus YJR066W, strain TOR1, stronger effect = lower value 0.916 | locus YKL009W, strain mrt4, stronger effect = lower value 0.95 | locus YKL068W, stronger effect = lower value 0.989 | locus YKL085W, strain MDH1 (second series), stronger effect = lower value 1.01 | locus YKL085W, strain MDH1, stronger effect = lower value 1.01 | locus YKL160W, strain elf1, stronger effect = lower value 1.01 | locus YKL190W, strain CNB1, stronger effect = lower value 0.992 | locus YKR001C, strain vps1, stronger effect = lower value 0.959 | locus YKR026C, strain gcn3, stronger effect = lower value 1.01 | locus YKR091W, strain srl3, stronger effect = lower value 1.01 | locus YLL001W, strain dnm1, stronger effect = lower value 1.02 | locus YLL026W, stronger effect = lower value 1.02 | locus YLL041C, strain sdh2, stronger effect = lower value 1.02 | locus YLR027C, strain aat2, stronger effect = lower value 1.03 | locus YLR039C, strain RIC1, stronger effect = lower value 0.848 | locus YLR058C, strain SHM2, stronger effect = lower value 0.96 | locus YLR102C, strain apc9, stronger effect = lower value 1.01 | locus YLR113W, strain HOG1, stronger effect = lower value 1.03 | locus YLR221C, strain rsa3, stronger effect = lower value 0.995 | locus YLR258W, strain gsy2, stronger effect = lower value 1 | locus YLR262C, strain YPT6 (second series), stronger effect = lower value 0.974 | locus YLR262C, strain YPT6, stronger effect = lower value 0.749 | locus YLR268W, strain sec22, stronger effect = lower value 0.982 | locus YLR320W, strain mms22, stronger effect = lower value 0.981 | locus YLR330W, strain CHS5, stronger effect = lower value 0.984 | locus YLR342W, strain FKS1 (second series), stronger effect = lower value 0.98 | locus YLR342W, strain FKS1, stronger effect = lower value 0.998 | locus YLR357W, strain rsc2, stronger effect = lower value 0.999 | locus YLR370C, strain arc18, stronger effect = lower value 1.03 | locus YLR371W, strain rom2, stronger effect = lower value 0.985 | locus YLR384C, strain iki3, stronger effect = lower value 1.02 | locus YLR418C, strain cdc73, stronger effect = lower value 1.02 | locus YML016C, strain PPZ1, stronger effect = lower value 0.979 | locus YML032C, strain rad52, stronger effect = lower value 0.987 | locus YML120C, strain ndi1, stronger effect = lower value 1.02 | locus YML124C, strain tub3, stronger effect = lower value 1 | locus YMR058W, strain fet3, stronger effect = lower value 1.02 | locus YMR078C, strain ctf18, stronger effect = lower value 1 | locus YMR125W, strain sto1, stronger effect = lower value 0.999 | locus YMR129W, stronger effect = lower value 1.01 | locus YMR205C, strain PFK2, stronger effect = lower value 0.985 | locus YMR223W, strain ubp8, stronger effect = lower value 1.04 | locus YMR231W, strain pep5, stronger effect = lower value 1.05 | locus YMR307W, strain GAS1, stronger effect = lower value 0.881 | locus YNL067W, strain RPL9B, stronger effect = lower value 0.982 | locus YNL071W, strain lat1, stronger effect = lower value 0.965 | locus YNL128W, strain TEP1, stronger effect = lower value 0.982 | locus YNL183C, strain NPR1, stronger effect = lower value 0.983 | locus YNL209W, strain ssb2, stronger effect = lower value 1.02 | locus YNL233W, strain BNI4, stronger effect = lower value 0.986 | locus YNL248C, strain rpa49, stronger effect = lower value 1.01 | locus YNL250W, strain rad50, stronger effect = lower value 0.984 | locus YNL271C, strain bni1, stronger effect = lower value 1 | locus YNL298W, strain CLA4, stronger effect = lower value 1 | locus YNL307C, strain MCK1, stronger effect = lower value 1 | locus YNL322C, strain KRE1 (second series), stronger effect = lower value 1.01 | locus YNL322C, strain KRE1, stronger effect = lower value 0.998 | locus YNR049C, strain mso1, stronger effect = lower value 1 | locus YNR052C, strain pop2, stronger effect = lower value 1.01 | locus YOL012C, strain htz1 1.24 | locus YOL147C, strain pex11, stronger effect = lower value 1.01 | locus YOR001W, strain rrp6, stronger effect = lower value 1.03 | locus YOR061W, strain CKA2, stronger effect = lower value 0.962 | locus YOR069W, strain VPS5, stronger effect = lower value 0.984 | locus YOR070C, strain gyp1, stronger effect = lower value 1.02 | locus YOR080W, strain dia2, stronger effect = lower value 1.03 | locus YOR083W, strain WHI5, stronger effect = lower value 1 | locus YOR106W, strain vam3, stronger effect = lower value 1.04 | locus YOR136W, strain idh2, stronger effect = lower value 1 | locus YOR144C, strain elg1, stronger effect = lower value 0.999 | locus YOR184W, strain ser1, stronger effect = lower value 0.969 | locus YOR231W, strain MKK1, stronger effect = lower value 1.04 | locus YOR265W, strain rbl2, stronger effect = lower value 1.02 | locus YOR270C, strain vph1, stronger effect = lower value 0.965 | locus YOR290C, strain snf2, stronger effect = lower value 0.988 | locus YOR316C, strain cot1, stronger effect = lower value 0.994 | locus YPL051W, strain arl3, stronger effect = lower value 1.01 | locus YPL055C, strain LGE1, stronger effect = lower value 0.959 | locus YPL078C, strain atp4, stronger effect = lower value 1.03 | locus YPL106C, strain sse1, stronger effect = lower value 1 | locus YPL240C, strain hsp82, stronger effect = lower value 1.01 | locus YPL241C, strain CIN2, stronger effect = lower value 0.975 | locus YPL256C, strain CLN2, stronger effect = lower value 1 | locus YPR119W, strain clb2, stronger effect = lower value 0.998 | locus YPR141C, strain kar3, stronger effect = lower value 0.997 | locus YPR163C, strain tif3, stronger effect = lower value 1.01 | locus YPR167C, strain met16, stronger effect = lower value 1 | strain wtn01, stronger effect = lower value 1.03
